The text below walks through data of PubChem BioAssay (EPA / NIEHS).

Read-out in experiment [1]: UDP glucuronosyltransferase (UGT1A1), UGT1A1 (gene 54658)
As to the kind of experiment: LTEA_HepaRG_UGT1A1: Life Technologies and Expression Analysis (LTEA) Assay for UDP glucuronosyltransferase (UGT1A1) using HepaRG (AID 2283538; active = hit-call score of the fitted dose curve at least 0.9, where 1 is the maximum; inactive = score below 0.9). The following applies: mRNA level, 48 h; actives raise or lower the signal. The essentials: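 Differentiated human HepaRG cells in serum-free induction medium were exposed in duplicate for 48 h to eight half-log concentrations up to 100 uM in 0.5% DMSO. UGT1A1 mRNA was quantified by TaqMan qRT-PCR, normalized to ACTB, GAPDH and POLR2A, and fitted bidirectionally against DMSO.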

Read-out in experiment [2]: UDP glucuronosyltransferase (UGT1A6), UGT1A6 (gene 54578)
In words: LTEA_HepaRG_UGT1A6: Life Technologies and Expression Analysis (LTEA) Assay for UDP glucuronosyltransferase (UGT1A6) using HepaRG (AID 2283539; active = hit-call score of the fitted dose curve at least 0.9, where 1 is the maximum; inactive = score below 0.9). The following applies: mRNA level, 48 h; actives raise or lower the signal. The essentials:
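HepaRG, 48 h post-plating switch to serum-free induction medium; chemical 48 h, 100 uM top, half-log x8, duplicate, 0.5% DMSO. Phenobarbital 1mM induction control. UGT1A6 mRNA by TaqMan qRT-PCR; gain/loss fit vs DMSO.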

A short description of experiment [3]: LTEA_HepaRG_LDH_cytotoxicity: Cytotoxicity Assessment in the Life Technologies and Expression Analysis (LTEA) Assay (AID 2283563).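 As to AC50: LDH activity released into spent culture medium as a marker of cell death.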 The essentials: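 Cells were thawed and plated for 48 h. Medium was then replaced with serum-free induction medium. Chemicals (8 half-log points, maximum 100 uM, 0.5% DMSO) were added in duplicate for 48 h, after which spent medium was assayed for LDH.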

A short description of experiment [4]: TOX21_p53_BLA_p2_viability: Viability Assessment in the Tox21 HCT-116 p53 Agonism Beta-lactamase Assay, Phase 2 (AID 2283591).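 Also: compound exposure lasted 16 h at 37 °C; actives lower the ATP signal meaning cytotoxicity.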 Put shortly: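 HCT-116 p53-bla cells (4000/well) rested 5 h at 37C, then received compounds in DMSO (217-fold dilution) for 16 h at 37C, 5% CO2. After the CCF4 read, CellTiter-Glo was added; ATP luminescence was read after 30 min at room temperature.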

The target in experiment [5] is Cellular tumor antigen p53 (Homo sapiens) (UniProt P04637). As to the kind of experiment: TOX21_p53_BLA_p2_ratio: Tox21 HCT-116 p53 Agonism Beta-lactamase Assay, Ratio, Phase 2 (AID 2283592). Put shortly: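 HCT116 p53-bla; 4000 cells/well; 5 h pre-incubation; cpd in DMSO, 217-fold dilution; 16 h 37C/5% CO2; CCF4-AM 2 h RT; Ex 405, Em 460/530 ratio; DMSO = baseline; positive fitting direction.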

Experiment [6] in a line: TOX21_p53_BLA_p3_viability: Viability Assessment in the Tox21 HCT-116 p53 Agonism Beta-lactamase Assay, Phase 3 (AID 2283593).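 Also: cells exposed to compound for 16 h before reading.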 The essentials: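 HCT-116 cells (4000/well) rested 5 h at 37C, then got DMSO compounds by pin tool (217-fold dilution) for 16 h at 37C, 5% CO2. After the bla read, CellTiter-Glo was added and luminescence read at 30 min, room temperature.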
In experiment [7] the target is Cellular tumor antigen p53 (Homo sapiens) (UniProt P04637). As to the kind of experiment: TOX21_p53_BLA_p3_ratio: Tox21 HCT-116 p53 Agonism Beta-lactamase Assay, Ratio, Phase 3 (AID 2283596). The essentials:
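HCT116 p53-bla cells (4000/well) given compound in DMSO (217-fold dilution) after 5 h, incubated 16 h at 37C. CCF4-AM substrate 2 h at room temperature; 460/530 nm emission ratio, gain fitted against DMSO.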

Experiment [8] in a line: TOX21_p53_BLA_p4_viability: Viability Assessment in the Tox21 HCT-116 p53 Agonism Beta-lactamase Assay, Phase 4 (AID 2283597).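 Also: hits lower the luminescence signal meaning cytotoxicity.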 The essentials: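 Cells plated, 5 h pre-incubation; DMSO compounds pinned (217-fold dilution); 16 h, 37C/5% CO2; CCF4-AM 2 h RT; CellTiter-Glo 30 min RT; luminescence read.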
Experiment [9] has as its target Cellular tumor antigen p53 (Homo sapiens) (UniProt P04637). In words: TOX21_p53_BLA_p5_ratio: Tox21 HCT-116 p53 Agonism Beta-lactamase Assay, Ratio, Phase 5 (AID 2283599). The essentials:
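HCT-116 cells carrying a p53-inducible beta-lactamase reporter were seeded at 4000 cells/well and dosed after 5 h with compound in DMSO (217-fold dilution). After 16 h at 37C, CCF4-AM substrate was added for 2 h, and the 460/530 nm emission ratio was scored as gain-of-signal versus DMSO.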

Experiment [10] in a line: TOX21_p53_BLA_p5_viability: Viability Assessment in the Tox21 HCT-116 p53 Agonism Beta-lactamase Assay, Phase 5 (AID 2283600). The essentials:
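4000 cells/well; 5 h pre-incubation; DMSO compounds pin-transferred, 217-fold dilution; 16 h, 37C/5% CO2; CCF4-AM 2 h RT; CellTiter-Glo 30 min RT; luminescence.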

Experiment [11] can be described thus: Tanguay_ZF_120hpf_MORT_legacy: (Legacy) Oregon State University Tanguay Lab 120 Hour Post-fertilization zebrafish Assay for Mortality (AID 2283633). The essentials: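 5D WT zebrafish, chorion removed 4 hpf; 1 embryo/well from 6 hpf; static exposure to 120 hpf, 28C, dark, sealed. Final DMSO 0.64%. Readout: binary mortality, brightfield, 24 + 120 hpf; DMSO as negative control.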

Experiment [12] in a line: Tanguay_ZF_120hpf_YSE_legacy: (Legacy) Oregon State University Tanguay Lab 120 Hour Post-fertilization zebrafish Assay for Yolk Sac Edema (AID 2283634).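 As to AC50: actives raise the incidence of yolk sac edema above the DMSO baseline.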 The essentials: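 Dechorionate (pronase, 4 hpf) → place one 6 hpf embryo per well → static compound exposure, sealed and foil-covered, 28C, to 120 hpf → record yolk sac edema as present or absent. Final DMSO 0.64%.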
Experiment [13] can be described thus: Tanguay_ZF_120hpf_AXIS_legacy: (Legacy) Oregon State University Tanguay Lab 120 Hour Post-fertilization zebrafish Assay for Body Axis Malformation (AID 2283635).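 As to AC50: potency for an increased fraction of larvae scored with body axis malformation.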 Put shortly:
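Chorion is removed with pronase at 4 hpf, then single 6 hpf embryos are dosed (final DMSO 0.64%) and held statically at 28C in sealed, foil-covered plates. At 120 hpf body axis malformation is recorded as present or absent.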

Experiment [14] can be described thus: Tanguay_ZF_120hpf_EYE_legacy: (Legacy) Oregon State University Tanguay Lab 120 Hour Post-fertilization zebrafish Assay for Eye Malformation (AID 2283636).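 Also: binary presence or absence of eye malformation scored by brightfield in 120 hpf larvae.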 The essentials: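 Dechorionated wild-type Tropical 5D zebrafish embryos were exposed statically from 6 hpf, one per well, to 120 hpf at 28C in sealed, foil-covered plates with 0.64% DMSO. Eye malformation was scored present/absent by brightfield microscopy against DMSO controls.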

Experiment [15] is described as follows: Tanguay_ZF_120hpf_JAW_legacy: (Legacy) Oregon State University Tanguay Lab 120 Hour Post-fertilization zebrafish Assay for Jaw Malformation (AID 2283638).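 As to AC50: active means more embryos with jaw malformation than DMSO controls.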 Put shortly:
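Steps: dechorionate 4 hpf embryos (pronase); plate 1/well at 6 hpf; add test chemical, 0.64% DMSO final; seal, cover, hold at 28C statically to 120 hpf; score jaw defect presence/absence microscopically. Dead embryos not scored.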

The nature of experiment [16]: Tanguay_ZF_120hpf_OTIC_legacy: (Legacy) Oregon State University Tanguay Lab 120 Hour Post-fertilization zebrafish Assay for Otic Vesicle Malformation (AID 2283639). Put shortly: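 Tropical 5D wild-type zebrafish embryos were exposed statically in sealed, foil-covered plates at 28C until 120 hpf, with 0.64% (vol/vol) DMSO final. Otic vesicle malformation was scored present/absent by brightfield microscopy, with DMSO as baseline.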

Experiment [17] is described as follows: Tanguay_ZF_120hpf_SNOU_legacy: (Legacy) Oregon State University Tanguay Lab 120 Hour Post-fertilization zebrafish Assay for Snout Malformation (AID 2283637). The essentials:
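Tropical 5D wild-type zebrafish embryos, dechorionated with pronase at 4 hpf, were exposed singly from 6 hpf to 120 hpf statically at 28C in 0.64% DMSO. Snout malformation was scored present/absent by brightfield microscopy, fitted against DMSO.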

A short description of experiment [18]: ATG_XTT_Cytotoxicity: Cytotoxicity Assessment in the Attagene TRANS-FACTORIAL HepG2 Assay (AID 2283584). Put shortly:
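Cells: human HepG2, transiently transfected with MRTU reporter constructs. Exposure 24 h. Readout: XTT, cell number. Baseline/neg ctrl DMSO; loss-of-signal scored.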

Experiment [19] concerns the target Cellular tumor antigen p53 (Homo sapiens) (UniProt P04637). As to the kind of experiment: TOX21_p53_BLA_p4_ratio: Tox21 HCT-116 p53 Agonism Beta-lactamase Assay, Ratio, Phase 4 (AID 2283601). The essentials:
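HCT116 cells carrying an inducible beta-lactamase reporter were plated at 4000 cells/well, rested 5 h, then exposed to compounds in DMSO (217-fold dilution) for 16 h at 37C. CCF4-AM substrate was loaded 2 h at room temperature; 460/530 nm emission ratio scored gain-of-signal versus DMSO.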

Results filed as inconclusive are left out. Calls of active or inactive are those of the source. The calls were made as follows, unless noted: active = hit-call score of the fitted dose curve at least 0.9, where 1 is the maximum; inconclusive = response in the unintended direction; inactive = score below 0.9.

In general, AC50 refers to the midpoint of the concentration-response curve, whichever way the signal moves.

Cellular tumor antigen p53 (Homo sapiens), sequence (P04637 whole entry, looked up): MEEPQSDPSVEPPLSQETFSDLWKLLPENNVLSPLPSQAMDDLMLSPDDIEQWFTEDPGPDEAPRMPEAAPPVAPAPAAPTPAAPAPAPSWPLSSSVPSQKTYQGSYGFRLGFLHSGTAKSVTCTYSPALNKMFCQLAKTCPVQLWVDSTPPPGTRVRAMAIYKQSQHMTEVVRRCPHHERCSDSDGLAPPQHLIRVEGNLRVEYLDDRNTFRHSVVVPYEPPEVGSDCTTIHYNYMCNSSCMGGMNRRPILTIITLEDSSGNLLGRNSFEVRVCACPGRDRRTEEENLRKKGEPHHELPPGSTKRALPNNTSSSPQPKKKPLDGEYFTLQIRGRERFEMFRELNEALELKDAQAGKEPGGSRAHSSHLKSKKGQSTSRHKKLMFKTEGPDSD

Regarding `COc1cc(OC)nc(Sc2cccc(Cl)c2C(=O)O)n1`, the compound was called inactive in experiment [1], in experiment [2], in experiment [3], in experiment [4], in experiment [5] and in [6]. In addition, the result in [7], in [8], in experiment [9], in experiment [10], in experiment [11] and in experiment [12] was inactive. Besides, the result in experiment [13], in experiment [14], in [15] and in experiment [16] was inactive.
Regarding `C[N+]1(C)CCCCC1`, the call in [1], in experiment [2], in experiment [3], in experiment [5], in experiment [7] and in experiment [9] was inactive. The compound was called inactive in [11], in [12], in experiment [13], in experiment [14], in [17] and in [15]. Further, the compound was called inactive in experiment [16].
As for `CCCOCC(=Nc1ccc(Cl)cc1C(F)(F)F)n1ccnc1`, the AC50 is 3.03 µM (active) in experiment [1]; 69 µM (active) in experiment [2]; 78.9 µM (active) in experiment [3]; 23.7 µM (active) in experiment [4]; 39.9 µM (active) in [5]; 35.4 µM (active) in [6]. Further, the concentration at half-maximal activity (AC50) was 68.1 µM (active) in [7], 24.9 µM (active) in experiment [8], 48.5 µM (active) in experiment [9] and 31.2 µM (active) in [10]. In addition, the compound was classed as inactive in [18], in experiment [11], in experiment [12], in experiment [13], in experiment [17] and in experiment [15]. The compound was called inactive in [16].
As for `Nc1nc(N)nc(NC2CC2)n1`, the compound was called inactive in experiment [1], in experiment [2], in experiment [3], in [4], in experiment [5] and in [6]. For the same compound, the outcome in experiment [7], in [8], in experiment [9], in [10], in [11] and in experiment [12] was inactive. Moreover, the compound was classed as inactive in [13], in experiment [14], in experiment [15] and in experiment [16].
For the compound `CCNc1nc(Cl)nc(NC(C)(C)C#N)n1`, the AC50 in experiment [1] was 3.53 µM (active). The outcome in [2], in [3], in experiment [4], in [6], in experiment [8] and in experiment [9] was inactive. Besides, the call in experiment [11], in [12] and in experiment [14] was inactive.
Regarding `COP(=O)(OC)SCn1c(=O)oc2cc(Cl)cnc21`, the AC50 in [1] was 9.92 µM (active); in [2], 9.92 µM (active); in [3] it was 74.2 µM (active); in [7], 49.1 µM (active); in experiment [9], 73.7 µM (active); in experiment [12], 44 µM (active). Also, the half-maximal activity concentration (AC50) in experiment [14] is 15.3 µM (active); in experiment [15], 15.9 µM (active). In addition, the result in experiment [5], in [8], in experiment [10], in experiment [19], in [11] and in experiment [13] was inactive. Moreover, the compound was called inactive in [16].
For `CNc1cnn(-c2cccc(C(F)(F)F)c2)c(=O)c1Cl`, the AC50 in [1] was 16.1 µM (active). Moreover, the call in experiment [2], in [3], in experiment [5], in experiment [6], in experiment [7] and in experiment [9] was inactive. The compound was called inactive in [11], in experiment [12], in experiment [13], in experiment [14] and in [15].
Turning to `CCOP(=S)(Oc1cnc(C(C)(C)C)nc1)OC(C)C` (centres undefined), the result in experiment [1], in [2], in [3], in experiment [5], in experiment [8] and in [10] was inactive. Moreover, the compound was classed as inactive in experiment [11], in [12], in experiment [13], in [14], in experiment [15] and in [16].
For the compound `CC(C1CC1)C(O)(Cn1cncn1)c1ccc(Cl)cc1` (centres undefined), the call in experiment [1], in experiment [2], in [3], in [4], in experiment [6] and in experiment [7] was inactive. Moreover, the compound was classed as inactive in experiment [8], in experiment [10] and in [11]. For the same compound, the AC50 in [12] was 36.3 µM (active); in experiment [13], 24.8 µM (active); in [14] it was 9.92 µM (active); in experiment [15], 24.7 µM (active).
